Common to all, as to test: NCI-60 one-dose screen, 48 h (100 = growth as untreated, 0 = no growth, -100 = all killed)
The subject of one assay is SR leukemia. Particulars: 10 µM unless noted.
The subject of a further assay is OVCAR-8 ovarian. The following applies: 10 µM unless noted.
In a further assay the test system is OVCAR-5 ovarian. Particulars: 10 µM unless noted.
For a further assay, the system named is OVCAR-4 ovarian. The following applies: 10 µM unless noted.
The test system of the next assay is IGROV1 ovarian. Particulars: 10 µM unless noted.
In the next assay the test system is OVCAR-3 ovarian. The following applies: 10 µM unless noted.
A further assay concerns HS 578T breast. Particulars: 10 µM unless noted.
The next assay concerns NCI/ADR-RES ovarian. The following applies: 10 µM unless noted.
The next assay concerns SK-OV-3 ovarian. Particulars: 10 µM.
Another assay concerns RPMI-8226 leukemia. The following applies: 10 µM.

These results are taken from PubChem BioAssay (NCI).

This is part of a sample that, as a whole, favours compounds with a hit. Of some 83,000 tested, about 20% had one in any assay.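 Values shown are percent growth following 48 h exposure of cells in 96-well plates to a single concentration of compound; below 10 was considered active.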 A number with no mark means an inactive call. Active and inactive are the calls of the source.

Turning to `Fc1c[c-]c(-c2ccccn2)c(F)c1.Fc1c[c-]c(-c2ccccn2)c(F)c1.[Cl][Pt+].[Cl][Pt+].c1ccc([PH+](C[PH+](c2ccccc2)c2ccccc2)c2ccccc2)cc1`, the growth with SR leukemia was 19.7%; in the assay on OVCAR-8 ovarian it was 15.1%; with OVCAR-5 ovarian, 49.2%; in the assay on OVCAR-4 ovarian, 6.98% (active); in the assay with IGROV1 ovarian, 21.2%; in the assay on OVCAR-3 ovarian it was 7.81% (active). Further, the growth in the assay on HS 578T breast was 26.1%; in the assay on NCI/ADR-RES ovarian it was 97.9%.
On to `CCN1C(=O)C2(Nc3ccccc3S2)c2cc(C)ccc21` (stereo not drawn), for which the growth with SR leukemia is 111%; in the assay with OVCAR-8 ovarian, 97.8%; in the assay on OVCAR-5 ovarian it was 91.8%; with OVCAR-4 ovarian, 95.9%; in the assay on SK-OV-3 ovarian, 100%; in the assay on IGROV1 ovarian it was 98.2%. In addition, the results for the growth with HS 578T breast and with NCI/ADR-RES ovarian were 116% and 101%, respectively.
In the case of `CN(C)c1ccc(/C=C(\C#N)c2cc3ccccc3n2C)cc1`, the growth with SR leukemia was 22%; with OVCAR-8 ovarian it was 34.8%; in the assay with OVCAR-5 ovarian it was 38.5%; in the assay on OVCAR-4 ovarian it was 40.3%; with IGROV1 ovarian, 26.7%; with OVCAR-3 ovarian it was -4.72% (active). In addition, the growth in the assay on HS 578T breast was 20.9%; in the assay with NCI/ADR-RES ovarian, 7.61% (active).
Consider `C=C1CC[C@@H]2[C@@](C)(CCC[C@]2(C)C(=O)O)[C@@H]1CC[C@H](CO)CCO`, for which the growth in the assay on SR leukemia is 85.2%; in the assay with OVCAR-8 ovarian, 104%; with OVCAR-5 ovarian, 108%; in the assay on OVCAR-4 ovarian, 99%; with SK-OV-3 ovarian, 102%; in the assay with IGROV1 ovarian it was 99%. The growth was 107% in the assay with HS 578T breast and 104% in the assay on NCI/ADR-RES ovarian.
For `COc1ccc(-c2cc(=O)oc3c4c(ccc23)OCN(Cc2ccc(F)cc2)C4)cc1`, the growth is 30.1% in the assay with RPMI-8226 leukemia; 56.7% in the assay on OVCAR-8 ovarian; 80.2% in the assay on OVCAR-5 ovarian; 35.2% with OVCAR-4 ovarian; 74.3% in the assay on SK-OV-3 ovarian; 64.5% in the assay with IGROV1 ovarian. The growth is 52.4% in the assay with OVCAR-3 ovarian, 83.1% in the assay with HS 578T breast and 45.9% in the assay on NCI/ADR-RES ovarian.
Turning to `O=C1/C(=C/c2ccc(Cl)cc2)N=C(c2ccccc2)N1CCc1cccs1`, the growth was 76.1% in the assay with RPMI-8226 leukemia; 36.1% in the assay with OVCAR-8 ovarian; 30.5% in the assay on OVCAR-5 ovarian; 62.1% with OVCAR-4 ovarian; 105% in the assay on SK-OV-3 ovarian; 55.3% with IGROV1 ovarian. In addition, the figures for the growth in the assay on OVCAR-3 ovarian, in the assay on HS 578T breast and in the assay with NCI/ADR-RES ovarian were 79.9%, 67.7% and 56.7%, respectively.
For `Cl.Fc1c[c-]c(-c2ccccn2)c(F)c1.[Pt].c1ccc([PH+](CC[PH+](c2ccccc2)c2ccccc2)c2ccccc2)cc1`, the growth in the assay on SR leukemia was -6.03% (active); with OVCAR-8 ovarian it was -29.1% (active); in the assay on OVCAR-5 ovarian, -93.4% (active); with OVCAR-4 ovarian, -87.8% (active); in the assay with IGROV1 ovarian, -75.5% (active); in the assay with OVCAR-3 ovarian it was -97.2% (active). Further, the growth in the assay on HS 578T breast was -44.6% (active); in the assay with NCI/ADR-RES ovarian it was -35.4% (active).
In the case of `c1ccc(-c2n(Cc3ccc4ccccc4n3)c3ccccc3[n+]2Cc2ccc3ccccc3n2)cc1`, the growth is -19.1% (active) with SR leukemia; 7.66% (active) in the assay with OVCAR-8 ovarian; 12.8% with OVCAR-5 ovarian; 7.64% (active) in the assay on OVCAR-4 ovarian; -34.3% (active) in the assay on IGROV1 ovarian; 0.883% (active) in the assay on OVCAR-3 ovarian. Further, the growth was 2.04% (active) with HS 578T breast and 73.4% in the assay with NCI/ADR-RES ovarian.
For the compound `O=c1[nH]c(=O)n(Cc2ccc(F)cc2)cc1F`, the growth with SR leukemia is 93.5% [50 µM]; in the assay on OVCAR-8 ovarian, 94.2% [50 µM]; in the assay on OVCAR-5 ovarian, 104% [50 µM]; in the assay on OVCAR-4 ovarian, 108% [50 µM]; in the assay with IGROV1 ovarian, 108% [50 µM]; with HS 578T breast, 104% [50 µM]. Moreover, the growth in the assay with NCI/ADR-RES ovarian is 113% [50 µM].
In the case of `Cc1ccc(N=c2nc3sc4c(C)ccc(C)c4n3c(N)c2C#N)cc1`, the growth in the assay with RPMI-8226 leukemia was 85.1%; in the assay with OVCAR-8 ovarian it was 104%; in the assay on OVCAR-5 ovarian, 104%; with OVCAR-4 ovarian, 88.9%; in the assay on SK-OV-3 ovarian, 96.3%; with IGROV1 ovarian it was 95.1%. Further, the growth with OVCAR-3 ovarian was 106%; with HS 578T breast, 104%; in the assay on NCI/ADR-RES ovarian it was 106%.
In the case of `COCCOC1=C(Cl)C(=O)c2ccccc2C1=O`, the growth in the assay with RPMI-8226 leukemia was 6.59% (active); with OVCAR-8 ovarian, 13.2%; in the assay on OVCAR-5 ovarian it was 31.6%; in the assay with OVCAR-4 ovarian, -21.6% (active); with SK-OV-3 ovarian, 87.5%; in the assay on IGROV1 ovarian, 21%. In addition, the growth in the assay on OVCAR-3 ovarian was -13.3% (active); in the assay with HS 578T breast, 4.85% (active); in the assay on NCI/ADR-RES ovarian it was 20.4%.
For the compound `CCN1CCN(c2ccc(Nc3ncc4ccc5ncn(C(C)C)c5c4n3)nc2)CC1`, the growth in the assay on SR leukemia is 3.9% (active); in the assay on OVCAR-8 ovarian, 13.6%; in the assay with OVCAR-5 ovarian, 4.92% (active); with OVCAR-4 ovarian, 5.12% (active); with IGROV1 ovarian it was -4.82% (active); with OVCAR-3 ovarian it was -28.2% (active). Further, the results for the growth in the assay on HS 578T breast and in the assay with NCI/ADR-RES ovarian were -20.8% (active) and 2.06% (active), respectively.
Regarding `O=S(=O)(Nc1ccccc1Cl)c1ccc(-c2cnc(C3CC3)o2)cc1`, the growth in the assay with SR leukemia is 41.5%; in the assay on OVCAR-8 ovarian it was 33.8%; in the assay on OVCAR-5 ovarian it was 38.3%; in the assay with OVCAR-4 ovarian, 50%; with IGROV1 ovarian, 33.1%; with OVCAR-3 ovarian, -32.1% (active). The growth in the assay on NCI/ADR-RES ovarian is 8.53% (active).
In the case of `COc1ccc(C2CC(c3cc(OC)c(OC)c(OC)c3)=NN2c2ccc(S(N)(=O)=O)cc2)cc1` (stereo not drawn), the growth in the assay on RPMI-8226 leukemia was 4.35% (active); in the assay on OVCAR-8 ovarian, 61.9%; in the assay with OVCAR-5 ovarian, 92.3%; in the assay with OVCAR-4 ovarian it was 69.9%; with SK-OV-3 ovarian it was 88.3%; with IGROV1 ovarian, 73.9%. In addition, the growth in the assay on OVCAR-3 ovarian was 77.5%; in the assay with HS 578T breast, 66.7%; with NCI/ADR-RES ovarian, 55.4%.
For `O=C(c1cnn2c1NC(c1ccc(F)cc1)C2)N1CCCCC1` (stereo not drawn), the growth in the assay on SR leukemia is 107%; with OVCAR-8 ovarian it was 106%; with OVCAR-5 ovarian, 102%; in the assay with OVCAR-4 ovarian, 98.7%; with IGROV1 ovarian, 103%; in the assay on OVCAR-3 ovarian, 106%. For the same compound, the growth in the assay on HS 578T breast is 99.8%; with NCI/ADR-RES ovarian, 109%.
